About 1,200 (0.33%) of roughly 360,000 compounds were called active. Shown is part of a subset that was picked to be rich in actives. A number with no mark means an inactive call. No stated cut-off is given here; in the data, active means inhibition above about 37%; inactive means the rest.
The compounds below were run against Small ubiquitin-related modifier 1 (Homo sapiens) (UniProt P63165) (assay: SUMO1 binding to interaction partners, disruption – biochemical, uHTS, primary screen (AID 602429)). Conditions: SUMO1 binding to a labelled peptide, TR-FRET, 1 h; at 20 µM; active compounds read high.
Small ubiquitin-related modifier 1 (Homo sapiens), sequence (P63165 whole entry, looked up): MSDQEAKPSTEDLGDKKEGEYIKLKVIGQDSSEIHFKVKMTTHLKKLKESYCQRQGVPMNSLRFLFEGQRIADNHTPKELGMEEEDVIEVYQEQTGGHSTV

| Compound | inhibition |
| --- | --- |
| O=C(O)C(c1ccccc1)N1C(=O)/C(=C\c2ccc(-c3cccc(Cl)c3)o2)SC1=S (stereo unspecified) | 75.9% (active) |
| O=C(NCCCN1CCOCC1)c1ccccc1NS(=O)(=O)c1ccc(F)cc1 | 2.97% |
| O=C(CSc1nc(C2CC2)nc2ccccc12)Nc1cccc(O)c1 | 45.7% (active) |
| O=C(CSc1nc2ccccc2c(=O)[nH]1)Nc1nc(-c2ccc(Br)cc2)cs1 | 94.3% (active) |
| O=C1c2ccccc2C(=O)C1C(=O)C1CC1 | -16.1% |
| COc1ccc(NC(=S)N2CCC(NC(=O)c3cccc(F)c3)CC2)cc1 | 4.71% |
| CCN(CC)S(=O)(=O)N1CCC(C(=O)NC(C)CCc2ccccc2)CC1 (stereo unspecified) | -0.482% |
| Cc1ccc(SC(CC(=O)c2ccc(C(C)(C)C)cc2)C(=O)O)cc1 (stereo unspecified) | 1.42% |
| CCC(C)CCN1CCN=C1N(C)C (stereo unspecified) | 1.08% |
| COc1ccc(C(=O)N/N=C(\C)CC(=O)Nc2ccc(Cl)cn2)cc1 | -4.09% |
| CC(C)c1nc(SCC(=O)NC(=O)NC(C)(C)C)n[nH]1 | 1.88% |
| CN(C(=O)CC1C(=O)NCCN1Cc1ccc(F)cc1Cl)C1CCCCC1 (stereo unspecified) | -1.34% |
| Nc1nc(Sc2ncccc2[N+](=O)[O-])n[nH]1 | -26.7% |
| O=C1C2C3C=CC(C4CC34)C2C(=O)N1c1nccs1 (stereo unspecified) | 0.623% |
| O=C(CCC1CCCN(C(=O)c2ccc(F)c(F)c2)C1)N1CCN(c2ccccn2)CC1 (stereo unspecified) | 2.38% |
| CCCn1c(N)c(C(=O)CSc2nc3ccccc3c(=O)n2-c2ccc(OC)cc2)c(=O)[nH]c1=O | 46.9% (active) |
| CCOc1ccc(N(CC(=O)NCC2CCCO2)S(=O)(=O)c2ccc(C)cc2)cc1 (stereo unspecified) | 6.75% |
| Cn1c(N)c(C(=O)COC(=O)/C=C/c2ccc(OC(F)F)cc2)c(=O)n(C)c1=O | -2.46% |
| O=C(NCC1CCCO1)C1CCN(C2CCN(C(=O)C3CCCCC3)CC2)CC1 (stereo unspecified) | 2.09% |
| CCc1cc2cc(OC)ccc2nc1SCC(=O)Nc1cc(OC)c(OC)cc1C(=O)O | 4.88% |
| COc1ccccc1NC(=O)C1=C(C)Nc2nc3ccccc3n2C1c1cccs1 (stereo unspecified) | -1.24% |
| COC(=O)CNC(=O)c1ccc(OC2CCN(C(=O)C3CC3)CC2)cc1 | -0.596% |

| Compound | inhibition |
| --- | --- |
| OCCc1ccc(NCCc2ccco2)cc1 | 4% |
| Cc1ccc(NC(=O)Cn2sc3ccccc3c2=O)cc1 | 5.66% |
| CCc1nc2ccc(C(=O)N(C)Cc3ccco3)cn2c1N(C)C(=O)Cc1ccccc1 | 3.29% |
| COc1cc(NC(=O)C2=CC(c3ccco3)=NS(=O)(=O)N2C)cc(OC)c1OC | -26.3% |
| COCOCCn1cc(CN2CCS(=O)(=O)N(Cc3ccc(-c4ccccc4)cc3)C(CC(C)C)C2=O)nn1 (stereo unspecified) | 3.98% |
| COc1ccc(C)cc1NC(=O)NCCCCc1ccccc1 | 3.9% |
| CCC(C)N1C(=O)S/C(=C/c2ccc(Sc3nc4ccccc4[nH]3)o2)C1=O (stereo unspecified) | -5.85% |
| CC(C)(C)NC(=O)C(c1ccco1)N(Cc1ccc2c(c1)OCO2)C(=O)Cn1nnc2ccccc21 (stereo unspecified) | 1.87% |
| C[C@H]([C@@H](O)[C@@H](O)[C@@H](C)C(C)(C)C)[C@H]1CC[C@H]2C3CC[C@H]4C[C@H](OS(=O)(=O)O)[C@@H](OS(=O)(=O)O)C[C@]4(C)[C@H]3CC[C@]12C (stereo partly specified) | 57.1% (active) |
| O=C(NCc1ccccc1)C(c1ccc(F)cc1)N1CCN(C(=O)C2CCCO2)CC1 (stereo unspecified) | -1.69% |
| COc1ccc(NC(=O)CN(C)C(=O)c2cc(C)oc2C)cc1 | -3.07% |
| O=c1[nH]c2ccccc2s1 | 0.972% |
| COC(=O)c1cc2occc2n1Cc1nc(-c2ccccc2C)oc1C | 0.0493% |
| COc1cc(OC)c(OC)cc1/C=N/Nc1ncnc2c1[nH]c1ccc(C)cc12 | 60.7% (active) |
| CCOC(=O)Cn1c2c(c(-c3ccccc3OC)cc1=O)CCCC2 | -0.83% |
| C=C(C)C(=O)Nc1cccc(C2=NOC3(C2)C[C@H](C(N)=O)N(C(=O)C(c2ccccc2)c2ccccc2)C3)c1 (stereo partly specified) | 61.6% (active) |
| CC(=O)Nc1ccc(S(=O)(=O)N2CCC(C(=O)N[C@@H](Cc3ccccc3)C(=O)O)CC2)cc1 | 0.0701% |
| Cc1nnc(NC(=O)CSc2nc(C3CCCCC3)nc3ccccc23)s1 | -2.49% |
| O=C(Nc1ccc(N2CCN(C(=O)c3cccs3)CC2)cc1)c1cccnc1Cl | -1.91% |
| Clc1ccc(C2=CSC3=Nc4cccc5cccc(c45)N23)cc1 | 55.4% (active) |
| CCC1(C)COC(c2ccc(OC)c(OC)c2)OC1 (stereo unspecified) | 0.985% |
| C/C=C\C=C\C(=O)N1CC2(CC(c3cccc(NC(=O)/C(C)=C\C)c3)=NO2)C[C@H]1C(N)=O (stereo partly specified) | -1.81% |

| Compound | inhibition |
| --- | --- |
| COc1cccc(NC(=O)C(Sc2nc3ccccc3c(=O)n2CC(C)C)c2ccccc2)c1 (stereo unspecified) | 1.55% |
| COc1ccccc1CC(NC(C)=O)C(=O)NC1CCN(C(=O)Nc2ccccc2Cl)CC1 (stereo unspecified) | 0.952% |
| CCOC(=O)c1c(-c2cccc(N)c2)cn2ccccc12 | -5.65% |
| O=S(=O)(NCCSc1ccccn1)c1ccc(Cl)cc1 | -0.907% |
| O=C(Nc1nnc(CCc2ccccc2)s1)C1CCCO1 (stereo unspecified) | 42.9% (active) |
| COc1cc(NC(=O)c2ccc(CNc3c(N4CCCC4)c(=O)c3=O)cc2)cc(OC)c1OC | 48.9% (active) |
| O=S(=O)(c1ccccc1)N1CN(Cc2ccc(F)cc2)c2nc3ccccc3nc21 | -3.38% |
| CCCCN(C)CCNC(=O)C1CCCN(S(=O)(=O)c2cccc3nsnc23)C1 (stereo unspecified) | -32.8% |
| COCCNC(=O)Nc1ccc2nc(-c3ccco3)c(-c3ccco3)nc2c1 | 64.2% (active) |
| COc1ccc(NC(=O)CN(C)C(=O)c2cc(C3CC3)nn2-c2ccccc2)cc1 | -1.85% |
| CCCCn1c(N)c(N(CC(C)C)C(=O)C2CSC3(C)CCC(=O)N23)c(=O)[nH]c1=O (stereo unspecified) | 2.07% |
| CCCNC(=O)C1(C)CCN(C(=O)c2cc(F)ccc2C)C1 (stereo unspecified) | -2.78% |
| CC(=O)c1c(OCC(=O)N(C)C2CCCCC2)ccc2c(C)cc(=O)oc12 | 0.393% |
| Cc1nc(-c2ccccc2)sc1-c1nc(-c2ccccc2)ncc1S(=O)(=O)c1ccccc1 | 56.4% (active) |
| O=C(Nc1ccccc1C(=O)N1CCCCC1)c1ccco1 | -3.94% |
| COc1cccc(-c2cc3nc4c(c(N5CCC6(CC5)OCCO6)n3n2)CCCC4)c1 | 1.23% |
| C=CC1=C(C(=O)O)N2C(=O)[C@@H](NC(=O)/C(=N\OCC(=O)O)c3csc(N)n3)[C@H]2SC1 | 56.1% (active) |
| CC/C=C/C(=O)N1CC2(CC(c3cccc(NC(=O)CC)c3)=NO2)C[C@H]1C(N)=O (stereo partly specified) | 0.0237% |
| O=S1(=O)CCO[C@H]2Cc3ccccc3[C@H]2N1Cc1ccccc1 | -0.696% |
| CCCOC1CCCN(Cc2cn(C)nc2-c2ccccc2F)C1 (stereo unspecified) | 5.15% |
| COCCOC(=O)c1c(C)oc2cc(Br)c(OCC(N)=O)cc12 | -1.35% |
| CC1(C)CC(=O)C=C(c2ccc(COC(=O)c3cc(F)cc(F)c3)cc2)C1=O | -22.7% |

| Compound | inhibition |
| --- | --- |
| COc1ccc(-c2nnc(-c3ccc4ccccc4c3)o2)cc1 | 51.9% (active) |
| COc1ccc(CCNc2nc3ccc(C)cc3n3cnnc23)cc1OC | 2.61% |
| CCCc1nn(C)c2c(=O)[nH]c(-c3cc(S(N)(=O)=O)ccc3OCC)nc12 | 3.1% |
| COc1ccccc1CNC(=O)Cn1cc2c(n1)CCCC2 | -1.54% |
| COc1ccc(NC(=O)CCC(=O)Nc2nnc(C3CCCCC3)s2)cc1 | 44% (active) |
| Cc1ccc(S(=O)(=O)NCCSC(C)(C)C)cc1 | 2.52% |
| CCOc1ccc(C(=O)Nc2cccc(SC)c2)cc1 | -1.79% |
| CCOc1cccc2c1OC1(CCCCC1)N1N=C(c3cccnc3)CC21 (stereo unspecified) | -1.86% |
| O=C(Nc1ccccc1)c1ccccc1Br | 41.9% (active) |
| COc1nc(N(C)C)nc(N2CC(=O)N(CCNS(=O)(=O)c3ccc(C)cc3)C2=N)n1 | 44% (active) |
| NC(=S)NN=C1CCCC(C(F)(F)F)C1 (stereo unspecified) | -4.43% |
| Cc1cccc(-[n+]2c(-c3cccc(Br)c3)[nH]c3nc4ccccc4nc32)c1 | 1.4% |
| COc1ccc(OCc2nnc3n2N=C(c2ccccc2)C(CC(=O)O)S3)cc1 (stereo unspecified) | 10.5% |
| CCOc1ccc(NC(=O)c2ccc(NC(=O)C3CCCO3)cc2)cc1 (stereo unspecified) | 1.59% |
| O=C(O)c1ccccc1OCc1ccccc1Cl | 1.06% |
| Cc1cc(C)cc(OCC(=O)Nc2cc(NC(=O)COc3cc(C)cc(C)c3)cc(C(=O)O)c2)c1 | 13.4% |
| COc1ccc(-c2nnc(SC(=O)N3c4ccccc4Sc4ccccc43)o2)cc1 | -3.37% |
| Cc1nc([N+](=O)[O-])c(NCCCO)n1Cc1ccccc1 | -1.9% |
| O=C(COc1coc(CN2CCN(c3ccccc3F)CC2)cc1=O)N1CCc2ccccc21 | 47.1% (active) |
| Cc1ccc2[nH]c3c(=O)n(Cc4ccccn4)cnc3c2c1 | 2.63% |

Reference: PubChem BioAssay AID602429 (Sanford-Burnham Center for Chemical Genomics, 2012)
